Most compounds without a hit are left out; they make up all but 12% or so of the library.
PI5P4K alpha inh = PI5P4K alpha (human) kinase inhibition; PI5P4Kalpha enzyme, ADP-Glo luminescence, 60 min; active compounds read low; max response, %; 1.2% of 330,000 active; AID 652105; active = max response of -50% or lower; inconclusive = between -30% and -50%; inactive = -30% or higher; note: value at the top dose of about 77 µM
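Controls without substrate or without enzyme flank wells where PI5P4Kalpha converts substrate using 5 microM ATP (final). Incubation lasts 60 minutes at room temperature; ADP formed is read by ADP-Glo luminescence.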
BAZ2B inh = inhibitors of human BAZ2B bromodomain. Potency, µM (series often up to 114 µM), hits mostly inhibitors. AID 504333. Q9UIF8. 4.4% of 360,000 active. AlphaScreen BAZ2B-H3K14Ac peptide displacement; note: nearly all actives have a fitted effect of over 60% in size
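AlphaScreen displacement of biotin-H3(5-23)K14Ac peptide (50 nM final) from BAZ2B (50 nM final) in PBS pH 7.4, 0.01% Tween-20; complex preformed 30 min RT, then compounds (top 110 uM) 30 min RT, beads 20 min dark.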
PLK1 PBD inh = PLK1 (human) polo-box domain binding inhibition | P53350 | Plk1 PBD binding of FITC phosphopeptide, fluorescence polarization | Potency, µM, hits mostly inhibitors | 2.8% of 360,000 active | AID 720504; note: series mostly up to about 57 µM; nearly all actives have a fitted effect of over 65% in size
Target sequence (P53350 whole entry, looked up, the tested form may be a part): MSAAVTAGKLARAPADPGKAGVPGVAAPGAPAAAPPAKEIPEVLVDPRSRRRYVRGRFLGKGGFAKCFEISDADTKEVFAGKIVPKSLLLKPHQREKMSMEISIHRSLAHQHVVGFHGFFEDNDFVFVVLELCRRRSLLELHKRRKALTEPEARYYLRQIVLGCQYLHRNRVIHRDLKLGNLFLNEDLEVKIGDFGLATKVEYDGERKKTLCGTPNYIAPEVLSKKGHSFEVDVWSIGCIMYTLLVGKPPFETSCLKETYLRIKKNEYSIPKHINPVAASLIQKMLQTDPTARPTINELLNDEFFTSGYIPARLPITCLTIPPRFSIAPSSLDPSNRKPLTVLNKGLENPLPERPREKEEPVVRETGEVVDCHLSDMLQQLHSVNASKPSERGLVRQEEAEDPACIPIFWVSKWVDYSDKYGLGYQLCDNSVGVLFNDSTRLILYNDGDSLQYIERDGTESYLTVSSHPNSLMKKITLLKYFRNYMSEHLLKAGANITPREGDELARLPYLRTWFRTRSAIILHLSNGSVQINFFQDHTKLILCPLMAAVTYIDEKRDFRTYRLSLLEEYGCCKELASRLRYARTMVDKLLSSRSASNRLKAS
HP1b chromo inh = inhibitors of HP1-beta chromodomain binding to methylated histone tails. P83916. AlphaScreen HP1-beta / biotin-H3K9me3 peptide binding. Potency, µM (titrated, usually from 114 µM), usual class: inhibitors. 0.56% of 390,000 active. AID 540317; note: nearly all actives have a fitted effect of over 70% in size
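HP1-beta protein (50 nM final) preincubated 30 min at room temperature with biotinylated H3(1-18)K9me3 peptide (50 nM) in PBS pH 7.4, 0.01% Tween-20, then compound added for 30 min. AlphaScreen streptavidin donor/nickel chelate acceptor beads (10 ug/mL final), 30 min dark, luminescence read.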
G9a inh = inhibitors of human histone lysine methyltransferase G9a. AID 504332. Potency, µM (doses to about 102 µM), most hits filed as inhibitors. Q96KQ7. G9a H3K9 monomethylation, AlphaScreen, 2 h. 8.8% of 350,000 active; note: nearly all actives have a fitted effect of over 75% in size
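Using a bead-based AlphaScreen, monomethylated H3K9 product from 2 h room-temperature reactions (G9a 20 nM, peptide 500 nM, SAM 20 uM) was detected with 0.5 ug/mL rabbit anti-H3K9me1 antibody.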
JMJD2A Tudor inh = JMJD2A Tudor domain (human) inhibition; O75164; AlphaScreen JMJD2A-Tudor / H3K4me3 peptide binding; Potency, µM (top dose mostly 114 µM), actives largely listed as inhibitors; 4.4% of 390,000 active; AID 504339; note: nearly all actives have a fitted effect of over 50% in size
Hits are given with their value; i = inactive; ? = inconclusive; nt = no result given; ! = a repeat was not active; [ ] = remark or other dose. Unless noted, calls come from the whole dose curve; as a rule, active = well fitted curve in the direction sought with a large enough effect; inconclusive = small, poorly fitted or top-dose-only effect, or another doubt; inactive = no such curve, though single readings can be large; an effect the other way counts as inactive or inconclusive.

SMILES	PI5P4K alpha inh	BAZ2B inh	PLK1 PBD inh	HP1b chromo inh	G9a inh	JMJD2A Tudor inh
COc1cccc(CN2CCN(S(=O)(=O)c3ccc(NC(C)=O)cc3)CC2)c1OC	i	i	i	?	i	2.5µM
COc1cc(SC)ccc1C(=O)N1CCN(c2ccc(O)cc2)CC1	i	nt	i	?	16µM	?
Cc1ccc(CNC(=O)CC(C)CC2=NS(=O)(=O)c3ccccc3N2)cc1 (configuration not stated)	nt	i	nt	i	i	i
CCOC(=O)C(C(=O)OCC)C(C(=O)OCC)N1CCOCC1 (configuration not stated)	i	i	23.8µM	?	1.58µM	?
CC(=O)Nc1ccc(NC(=O)CSc2ccc(-c3ccc4c(c3)OCO4)nn2)cc1	i	i	i	i	7.9µM	i
C[n+]1ccccc1/C=N/O	i	i	i	i	i[2.33 µM]	35µM!
COc1ccc(N2CSC3=C(C#N)C(c4cccs4)CC(=O)N3C2)cc1 (configuration not stated)	nt	50µM	i	i	2.8µM	i
Cc1cc(NC(=O)CSCC(=O)Nc2cccc(S(=O)(=O)N3CCCCCC3)c2)no1	i	?	i	i	i	i
O=C(O)c1cccnc1SCC(=O)N1CCCc2ccccc21	i	79.4µM	i	i	i	?
CCOc1cc(-c2sc(Nc3ccc(CC)cc3)n[n+]2-c2ccccc2)ccc1OC	i	?	i	i	i[2.33 µM]	?
Cc1c(N2C(=O)c3ccccc3C2=O)c(=O)n(-c2ccccc2)n1C	i	i	i	i	i	i
Cc1cn2c(=O)cc(COC(=O)c3cccc(NC(=O)COc4ccccc4)c3)nc2s1	nt	i	nt	i	i[12.7 µM]	i
COc1cccc(/C=C/C(=O)NCc2cn3cc(Cl)ccc3n2)c1	i	i	i	i	i	i
CC(C)n1c(O)c(N=NC(=O)Cc2csc(N3CCOCC3)n2)c2ccccc21	i	39.8µM	i	i	?	i
CC1CN(C(=S)NC(=O)c2ccc([N+](=O)[O-])cc2)CC(C)O1 (configuration not stated)	i	i	i	i	40µM	i
Cc1ccc(-n2c(SCC(=O)Nc3ccc4c5c(cccc35)CC4)nc(O)c(C)c2=O)cc1	i	i	i	i	i	i
O=[N+]([O-])c1ccccc1COc1ccc(Cl)c2cccnc12	i	i	24µM	i	i[2.33 µM]	i
CSc1ccc(S(=O)(=O)N2CCC(C(=O)N3CCc4ccccc4C3)CC2)cc1	i	i	i	i	39.8µM	i
Cc1ccc2nc(NCCNC(=O)c3ccccc3)c(C#N)cc2c1	i	i	i	i	nt	i
Cc1cccc(N2CCN(S(=O)(=O)c3ccc4oc(=O)c5ncn(C)c5c4c3)CC2C)c1 (configuration not stated)	nt	i	nt	i	i	i
COC(=O)C(Cc1ccc(O)cc1)NC(=O)CCc1nc2ccccc2s1 (configuration not stated)	i	i	i	i	39.8µM	i
COc1ccc(N=C2SC(CC(=O)Nc3ccccc3)C(=O)N2CCc2ccccn2)cc1 (configuration not stated)	i	i	i	i	?	i
CC(=O)N1CCN(c2nnnn2-c2ccccc2)CC1	i	i	i	i	i	i
O=c1c2[nH]cnc2n(-c2cccc(Br)c2)c(=O)n1Cc1ccccc1	i	i	i	i	i	i
N/C(Cc1ccc([N+](=O)[O-])cc1)=N\OC(=O)c1cccc(Br)c1	i	i	?	i	i	i
SMILES	PI5P4K alpha inh	BAZ2B inh	PLK1 PBD inh	HP1b chromo inh	G9a inh	JMJD2A Tudor inh
Cc1nc2sccn2c(=O)c1S(=O)(=O)NCc1ccccc1	i	i	i	i	i	i
CN(C)C(=O)c1cccc(-c2cnc3cccnn23)c1	i	nt	i	nt	nt	nt
O=C1OC(Nc2ccc(F)c([N+](=O)[O-])c2)c2ccccc21 (configuration not stated)	i	i	i	i	i	i
CCCc1nc(NC(=O)c2ccccc2)nc(NC(=O)c2ccccc2)n1	i	i	i	i	71µM	i
Cc1ccc(CNC(=O)CCc2c(C)nc3c4c(C)cc(C)nc4nn3c2C)cc1	nt	i	nt	i	i	i
Cc1nc2cc3nc(C)sc3cc2s1	i	i	30µM	?	7.1µM	i
Cc1noc(C)c1-c1csc(N2CCC(C(N)=O)CC2)n1	nt	i	nt	i	i[12.7 µM]	?
O=[N+]([O-])c1cc(C(F)(F)F)cc([N+](=O)[O-])c1NN=C1CCCCC1	i	11.2µM	?	20µM	10µM	22.4µM
COc1ccccc1C(=O)NNC(=O)c1ccccc1Br	i	i	i	i	i[0.501 µM]	i
COc1ccc(NC(=O)C(c2ccc(OC)cc2)N(Cc2ccco2)C(=O)CC2NC(=O)NC2=O)cc1 (configuration not stated)	i	?	i	i	i	i

Screening data (PubChem)
